Assay results taken from PubChem BioAssay (NCATS).
Inconclusive results are not listed. The source made the active and inactive calls. Unless noted, the call rests on the fitted dose curve; in most records, active means well fitted curve in either direction with a large enough effect (not every such curve was filed as active); inconclusive means small, poorly fitted or top-dose-only effect, or another doubt; inactive means flat fitted curve, though single readings scatter.

Key:
[1] = biological target: Lysosomal acid glucosylceramidase (Homo sapiens) (UniProt P04062); test: Glucocerebrosidase-p2 (AID 348; in the data active means potency below about 10 µM; further: potency means the concentration at half of the fitted maximal effect); settings: purified GBA, blue fluorogenic substrate, 40 min
Procedure, shortened: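 Normal human glucocerebrosidase (0.2 nM) with blue fluorogenic substrate (80 uM final) in citrate/phosphate pH 5.9 with 10mM sodium taurocholate, 0.01% tween-20; 40 min RT, NaOH/glycine stop; fluorescence Ex 365/Em 440; AC50 from a titration from 0.6 nM upwards.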

[2] = AP1 Signaling Pathway (AID 357); settings: ME-180 AP-1-bla reporter, EGF-induced, beta-lactamase ratio, 5 h; at 7.69 µM (top of the series) unless noted; further: on the % scale 0 is the no-effect control and ±100 the full control effect
Procedure, shortened: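 ME-180 cells with beta-lactamase reporter under AP-1 response element, stimulated with EC50 EGF; compounds tested in titration series, 5 h at 37 °C. CCF4 substrate added 2.5 h at room temperature; 460/530 nm emission ratio gave %activity and AC50.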

[3] = biological target: Cytochrome P450 1A2 (Homo sapiens) (UniProt P05177); test: p450-cyp1a2 (AID 410; calls by dose curve; further: potency means the concentration at half of the fitted maximal effect;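 on activity change, negative = inhibition: -100% = full effect of reference inhibitor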); settings: recombinant CYP1A2, luciferin-ME demethylation, luminescence; series mostly up to 57 µM
Procedure, shortened: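 20nM CYP1A2, 100uM Luciferin-ME (=Km), 100mM KPO4; cpd 10 min RT; +NADPH regen, 60 min RT; stop/detect 20 min; luminescence. Normalized to furafylline 57 uM = full inhibition.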

[4] = Stat Signaling Pathway (AID 446); settings: ME-180 (cervical carcinoma) SIE beta-lactamase reporter, IL-6 stimulated, 5 h; at 7.69 µM (top of the series) unless noted;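 further: ME-180 cervical cancer cells given 40 pM IL-6 alongside compound; SIE-controlled beta-lactamase reporter measured as 460/530 nm FRET emission ratio; on the % scale 0 is the no-effect control and ±100 the full control effect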
Procedure, shortened: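 Emission at 460 and 530 nm (excitation 405 nm) reports SIE-controlled beta-lactamase in ME-180 cells. Cells received compound with 40 pM IL-6 for 5 hrs at 37 C; data scaled between 300 pM IL-6 and 125 nM JAK-inhibitor controls.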

[5] = biological target: Glucocorticoid receptor (Homo sapiens) (UniProt P04150); test: GR-EFC Redistribution (AID 451; calls by dose curve; further: potency means the concentration at half of the fitted maximal effect); settings: CHO-K1 GR-EFC translocation, beta-gal luminescence, 2 h
Procedure, shortened: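 Translocation of GR-ED fusion to nuclear EA restores b-gal, read by luminescence after 1 h room-temperature detection. Engineered CHO-K1 biosensor cells, 1,000/well, exposed 2 h at 37 C to titrations up to 46 uM final.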

[6] = biological target: Mitogen-activated protein kinase 10 (Mus musculus) (UniProt Q61831); test: JNK3 AlphaScreen Assay (AID 530); settings: JNK3 lysate, c-Jun phosphorylation; series mostly up to 57.1 µM;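 further: kinase came from lysate of stimulated human HepG2 cells; signal reports phosphorylation of biotinylated GST-cJun 1-79 at Ser73 with 10 µM ATP; on the % scale 0 is the no-effect control and ±100 the full control effect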
Procedure, shortened: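 Kinase buffer: 20 mM Tris-HCl pH 7.6, 10 mM MgCl2, 1 mM DTT, 0.1 mM Na3VO4, 0.01% Tween-20; ATP 10 uM. Substrate biotin-GST-cJun(1-79), enzyme from activated HepG2 lysates. Detection by Ser73 phospho-antibody AlphaScreen.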

[7] = biological target: 3',5'-cyclic-AMP phosphodiesterase 4B (Homo sapiens) (UniProt Q07343); test: qHTS Assay for Inhibitors of PDE-IV (AID 607; active means well fitted activation curve with a large enough effect in the main read-out, with a control signal flat, not every such curve was filed as active; further: % of control where 0% means no effect); settings: HEK293 ACTOne CNG channel cells, membrane potential fluorescence; series mostly up to 22.9 µM
Procedure, shortened: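 The readout is membrane depolarisation from a cAMP-sensing CNG channel, detected with a potential dye at ex 535/em 590. Cells were HEK293-derived (endogenous PDE-IV) at 1000 cells/well, titrated up to 22.9 uM final.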

[8] = qHTS Assay for Lipid Storage Modulators (AID 1519; calls by dose curve); settings: Drosophila S3 cells, BODIPY lipid droplet/cell ratio, laser cytometry, cells loaded with oleic acid; for activity change, negative = inhibition: at 57.5 µM (top of the series)
Procedure, shortened: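 Cells seeded at 5,000 per well were treated with compounds over a concentration series and loaded with oleic acid (400 uM, as added). Lipid droplet fluorescence (488 nm excitation, 500-530 nm channel) was read by laser-scanning cytometry and normalized to 20 uM Triacsin C.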

[9] = Primary qHTS for small molecule stabilizers of the endoplasmic reticulum resident proteome: Secreted ER Calcium Modulated Protein (SERCaMP) assay (AID 1508630; active means well fitted curve in the direction sought with a large enough effect; an effect the other way counts as inactive or inconclusive; further: on the % scale 0 is the no-effect control and ±100 the full control effect); settings: SH-SY5Y GLuc-SERCaMP (Gaussia luciferase released on ER calcium loss) secretion, thapsigargin, luminescence; series mostly up to 38.4 µM
Procedure, shortened: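 The SH-SY5Y reporter protocol was run at 3 concentrations up to 38.3 uM (primary) or 11 concentrations (follow-up): 16 h compound, 100 nM thapsigargin for 4 h, then extracellular luciferase luminescence.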

[10] = biological target: Cytochrome P450 2C9 (Homo sapiens) (UniProt P11712); test: qHTS Assay for Inhibitors and Substrates of Cytochrome P450 2C9 (AID 883; active means well fitted curve in the direction sought with a large enough effect; an effect the other way counts as inactive or inconclusive; further: potency means the concentration at half of the fitted maximal effect; nearly all actives have a fitted effect of over 60% in size); settings: recombinant CYP2C9, luciferin-H luminescence, 60 min; series mostly up to 57.1 µM
Procedure, shortened: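 Inhibition of CYP2C9 is scored as loss of luminescence, with 57uM sulphaphenazole defining 100% inhibition. Substrate Luciferin-H is used at 100uM, equal to its KM; enzyme at 10nM in 25mM KPO4, 60 min at 37C with NADPH regeneration.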

[11] = biological target: Cytochrome P450 3A4 (Homo sapiens) (UniProt P08684); test: qHTS Assay for Inhibitors and Substrates of Cytochrome P450 3A4 (AID 884; active means well fitted curve in the direction sought with a large enough effect; an effect the other way counts as inactive or inconclusive; further: nearly all actives have a fitted effect of over 50% in size; further: potency means the concentration at half of the fitted maximal effect); settings: recombinant CYP3A4, Luciferin-PPXE luminescence; series mostly up to 57.1 µM
Procedure, shortened: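 Luminescent readout of luciferin produced by CYP3A4 (20 nM) dealkylation of Luciferin-PPXE, 25 uM (its KM). NADPH-driven reaction ran 60 min at RT after 10 min compound preincubation; data scaled to 57 uM ketoconazole as 100% inhibition.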

[12] = biological target: Cytochrome P450 2D6 (Homo sapiens) (UniProt P10635); test: qHTS Assay for Inhibitors and Substrates of Cytochrome P450 2D6 (AID 891; active means well fitted curve in the direction sought with a large enough effect; an effect the other way counts as inactive or inconclusive; further: nearly all actives have a fitted effect of over 60% in size; further: potency means the concentration at half of the fitted maximal effect); settings: recombinant CYP2D6, luciferin-ME EGE luminescence; series mostly up to 57.1 µM
Procedure, shortened: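 Luminescent read-out of luciferin formed by 5 nM human CYP2D6 demethylating 30 uM Luciferin-ME EGE (Km level) over 60 min at room temperature after NADPH regeneration addition. Data normalized to full inhibition by 1.43 uM quinidine.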

[13] = biological target: Glucocorticoid receptor (Homo sapiens) (UniProt P04150); test: GR-GFP Redistribution (AID 450;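 active means compounds whose dose series gives a full or clear partial fitted curve of increased nuclear translocation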; further: potency means the concentration at half of the fitted maximal effect); settings: U2OS GR-GFP nuclear translocation, laser cytometry, 2 h
[14] = biological target: Cytochrome P450 3A4 (Homo sapiens) (UniProt P08684); test: qHTS Assay for Activators of Cytochrome P450 3A4 (AID 885; active means well fitted curve in the direction sought with a large enough effect; an effect the other way counts as inactive or inconclusive; further: nearly all actives have a fitted effect of over 65% in size); settings: recombinant CYP3A4, Luciferin-PPXE luminescence, 60 min; series mostly up to 57.1 µM
Procedure, shortened: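 Activators are scored by enhanced luminescence from CYP3A4 conversion of luciferin-PPXE (25uM, equal to KM) to luciferin, after 60 min at RT with an NADPH-regenerating system.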

[15] = Confirmation and Secondary Assay for Modulators of Hemoglobin Beta Chain Splicing at IVS2 654 locus (AID 910; active means well fitted curve in the direction sought with a large enough effect; an effect the other way counts as inactive or inconclusive;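 further: HeLa cells stably carrying EGFP split by mutant beta-globin IVS2-654 intron; per-well total GFP intensity by laser scanning cytometry after 2-day treatment; % of control where 0% means no effect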); settings: HeLa EGFP-654 splicing reporter, GFP fluorescence, 48 h; series mostly up to 38.3 µM
Procedure, shortened: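 Readout: per-well total peak green fluorescence (488 nm ex, 500–520 nm em) from objects 5–250 µm, reflecting correct splicing of an EGFP-654 reporter. Compounds were applied for 2 days at 37 °C to overnight-plated HeLa EGFP-654 cells; controls were DMSO and 500 nM IVS2-654 PNA.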

[16] = Confirmation and Secondary Assay for Modulators of Hemoglobin Beta Chain Splicing at IVS2 705 locus (AID 930; active means well fitted curve in the direction sought with a large enough effect; an effect the other way counts as inactive or inconclusive;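 further: HeLa cells stably expressing the EGFP-705 splicing reporter; % of control where 0% means no effect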); settings: HeLa EGFP-705 splicing reporter, GFP fluorescence, 48 h; series mostly up to 38.3 µM
Procedure, shortened: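 HeLa cells stably carrying EGFP interrupted by mutant beta-globin IVS2-705 intron (CMV-driven) were seeded at 500 cells/well, treated next day with compound for 2 days at 37C; corrected splicing restores EGFP, read as total peak GFP intensity per well.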

[17] = biological target: Ubiquitin carboxyl-terminal hydrolase 1 (Homo sapiens) (UniProt O94782); test: Inhibitors of USP1/UAF1: Pilot qHTS (AID 504865; active means well fitted curve in the direction sought with a large enough effect; an effect the other way counts as inactive or inconclusive;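 further: rhodamine fluorescence freed from ubiquitin-rhodamine substrate followed over time; top concentration of the series differs between compounds; on the % scale 0 is the no-effect control and ±100 the full control effect; nearly all actives have a fitted effect of over 35% in size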); settings: purified USP1/UAF1, Ub-rhodamine cleavage fluorescence; series mostly up to 54.9 µM
Procedure, shortened: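 1nM USP1/UAF1 + cpd, 15 min RT; start w/ Ub-Rho 150nM final; kinetic FL 480/540 nm, 6 reads q60 s. Buffer 50mM HEPES pH 7.8, 0.5mM EDTA, 1mM TCEP, 0.01% Tween-20, 0.1 mg/ml BSA.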

[18] = measured here: cell count channel max response
[19] = measured here: lipid channel max response

Chain of Lysosomal acid glucosylceramidase (Homo sapiens) (P04062 whole entry, looked up): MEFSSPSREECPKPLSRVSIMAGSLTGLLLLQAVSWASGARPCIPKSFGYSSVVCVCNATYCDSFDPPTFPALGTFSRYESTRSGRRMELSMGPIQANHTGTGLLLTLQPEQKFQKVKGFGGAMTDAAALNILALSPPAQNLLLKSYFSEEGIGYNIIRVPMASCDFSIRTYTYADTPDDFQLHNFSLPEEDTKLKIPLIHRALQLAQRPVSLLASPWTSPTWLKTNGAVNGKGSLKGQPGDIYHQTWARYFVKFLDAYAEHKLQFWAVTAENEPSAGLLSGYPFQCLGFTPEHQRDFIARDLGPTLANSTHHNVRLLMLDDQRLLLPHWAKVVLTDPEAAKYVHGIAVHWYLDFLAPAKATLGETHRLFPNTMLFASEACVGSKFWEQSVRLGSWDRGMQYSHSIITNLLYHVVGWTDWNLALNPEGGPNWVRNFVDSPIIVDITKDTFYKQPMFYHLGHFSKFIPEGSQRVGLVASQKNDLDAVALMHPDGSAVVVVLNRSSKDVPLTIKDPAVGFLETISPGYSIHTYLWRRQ
Chain of Cytochrome P450 1A2 (Homo sapiens) (P05177 whole entry, looked up): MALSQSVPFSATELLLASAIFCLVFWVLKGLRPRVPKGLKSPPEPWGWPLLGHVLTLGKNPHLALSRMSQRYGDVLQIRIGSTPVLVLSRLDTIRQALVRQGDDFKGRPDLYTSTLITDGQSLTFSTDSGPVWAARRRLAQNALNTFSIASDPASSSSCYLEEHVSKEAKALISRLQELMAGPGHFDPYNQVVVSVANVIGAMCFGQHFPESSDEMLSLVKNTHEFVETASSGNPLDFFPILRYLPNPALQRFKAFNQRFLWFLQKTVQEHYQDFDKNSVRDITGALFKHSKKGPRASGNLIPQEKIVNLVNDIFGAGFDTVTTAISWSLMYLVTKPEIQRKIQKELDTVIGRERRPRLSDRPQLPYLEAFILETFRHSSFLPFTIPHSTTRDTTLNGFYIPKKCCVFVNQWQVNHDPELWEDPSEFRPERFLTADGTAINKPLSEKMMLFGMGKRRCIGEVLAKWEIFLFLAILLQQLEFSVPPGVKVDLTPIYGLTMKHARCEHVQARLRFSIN
Chain of Glucocorticoid receptor (Homo sapiens) (P04150 whole entry, looked up, the tested form may be a part): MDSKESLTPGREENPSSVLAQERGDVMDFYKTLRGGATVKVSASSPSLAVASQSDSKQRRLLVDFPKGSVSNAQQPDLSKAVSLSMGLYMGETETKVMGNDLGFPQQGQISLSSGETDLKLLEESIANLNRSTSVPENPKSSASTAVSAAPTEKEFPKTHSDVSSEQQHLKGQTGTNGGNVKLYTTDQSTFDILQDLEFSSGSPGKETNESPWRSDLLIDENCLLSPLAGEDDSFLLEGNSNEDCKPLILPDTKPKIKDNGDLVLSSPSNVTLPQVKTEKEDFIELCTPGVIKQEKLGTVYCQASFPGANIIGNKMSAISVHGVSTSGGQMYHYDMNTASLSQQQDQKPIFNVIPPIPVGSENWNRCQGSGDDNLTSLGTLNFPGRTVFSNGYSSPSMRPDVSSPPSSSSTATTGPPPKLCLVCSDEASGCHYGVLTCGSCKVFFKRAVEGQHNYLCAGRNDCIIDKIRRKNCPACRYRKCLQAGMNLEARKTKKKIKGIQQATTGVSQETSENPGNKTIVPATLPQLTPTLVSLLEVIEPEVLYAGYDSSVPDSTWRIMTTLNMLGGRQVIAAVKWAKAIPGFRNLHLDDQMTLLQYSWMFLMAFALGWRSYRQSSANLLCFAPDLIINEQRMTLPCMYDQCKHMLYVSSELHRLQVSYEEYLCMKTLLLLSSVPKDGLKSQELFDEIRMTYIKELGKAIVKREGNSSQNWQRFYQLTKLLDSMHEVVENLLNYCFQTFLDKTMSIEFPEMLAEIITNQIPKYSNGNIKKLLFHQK
Chain of Cytochrome P450 2D6 (Homo sapiens) (P10635 whole entry, looked up): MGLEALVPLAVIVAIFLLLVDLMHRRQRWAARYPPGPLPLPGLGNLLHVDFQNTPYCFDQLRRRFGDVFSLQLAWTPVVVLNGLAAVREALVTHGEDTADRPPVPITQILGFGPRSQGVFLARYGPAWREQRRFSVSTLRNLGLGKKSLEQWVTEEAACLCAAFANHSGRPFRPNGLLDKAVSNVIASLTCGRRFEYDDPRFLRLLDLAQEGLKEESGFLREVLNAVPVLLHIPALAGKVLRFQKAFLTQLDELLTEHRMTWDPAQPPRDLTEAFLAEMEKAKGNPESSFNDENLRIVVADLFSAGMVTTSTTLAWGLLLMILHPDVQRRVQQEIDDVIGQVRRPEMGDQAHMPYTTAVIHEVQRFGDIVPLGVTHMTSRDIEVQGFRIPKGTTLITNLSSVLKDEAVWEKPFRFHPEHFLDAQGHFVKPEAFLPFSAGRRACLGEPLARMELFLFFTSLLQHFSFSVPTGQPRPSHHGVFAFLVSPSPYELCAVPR
Chain of 3',5'-cyclic-AMP phosphodiesterase 4B (Homo sapiens) (Q07343 whole entry, looked up): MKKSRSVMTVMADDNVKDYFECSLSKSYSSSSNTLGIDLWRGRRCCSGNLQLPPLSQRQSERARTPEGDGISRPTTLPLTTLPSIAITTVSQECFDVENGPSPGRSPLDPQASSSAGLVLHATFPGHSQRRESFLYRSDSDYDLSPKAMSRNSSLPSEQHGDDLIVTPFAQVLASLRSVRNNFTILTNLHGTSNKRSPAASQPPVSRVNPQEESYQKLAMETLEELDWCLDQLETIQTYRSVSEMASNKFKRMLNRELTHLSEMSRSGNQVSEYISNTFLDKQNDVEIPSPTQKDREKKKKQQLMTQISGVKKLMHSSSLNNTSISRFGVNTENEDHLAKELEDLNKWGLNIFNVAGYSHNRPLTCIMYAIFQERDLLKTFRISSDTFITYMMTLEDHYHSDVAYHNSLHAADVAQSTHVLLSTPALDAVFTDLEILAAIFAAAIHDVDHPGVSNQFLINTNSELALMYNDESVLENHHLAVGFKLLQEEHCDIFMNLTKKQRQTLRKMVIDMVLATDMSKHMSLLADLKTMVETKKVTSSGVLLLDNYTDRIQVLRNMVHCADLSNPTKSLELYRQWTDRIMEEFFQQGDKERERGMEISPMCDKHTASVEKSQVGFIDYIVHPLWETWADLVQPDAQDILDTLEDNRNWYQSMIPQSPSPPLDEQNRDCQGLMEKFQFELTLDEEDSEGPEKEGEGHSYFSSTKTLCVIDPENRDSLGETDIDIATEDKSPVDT
Chain of Cytochrome P450 3A4 (Homo sapiens) (P08684 whole entry, looked up): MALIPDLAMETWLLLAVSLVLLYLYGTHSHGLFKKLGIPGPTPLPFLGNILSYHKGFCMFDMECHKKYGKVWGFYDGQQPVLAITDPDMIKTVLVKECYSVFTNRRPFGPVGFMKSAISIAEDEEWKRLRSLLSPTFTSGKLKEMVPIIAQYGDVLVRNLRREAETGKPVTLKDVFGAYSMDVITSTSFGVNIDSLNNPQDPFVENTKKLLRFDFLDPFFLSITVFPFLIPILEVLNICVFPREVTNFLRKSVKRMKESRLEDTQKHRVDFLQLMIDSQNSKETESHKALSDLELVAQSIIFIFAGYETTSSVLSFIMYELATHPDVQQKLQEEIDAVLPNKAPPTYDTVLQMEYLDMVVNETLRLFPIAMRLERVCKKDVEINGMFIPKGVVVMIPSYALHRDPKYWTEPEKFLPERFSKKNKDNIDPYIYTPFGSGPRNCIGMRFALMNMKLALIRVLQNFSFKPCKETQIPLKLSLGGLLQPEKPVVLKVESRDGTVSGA
Chain of Cytochrome P450 2C9 (Homo sapiens) (P11712 whole entry, looked up): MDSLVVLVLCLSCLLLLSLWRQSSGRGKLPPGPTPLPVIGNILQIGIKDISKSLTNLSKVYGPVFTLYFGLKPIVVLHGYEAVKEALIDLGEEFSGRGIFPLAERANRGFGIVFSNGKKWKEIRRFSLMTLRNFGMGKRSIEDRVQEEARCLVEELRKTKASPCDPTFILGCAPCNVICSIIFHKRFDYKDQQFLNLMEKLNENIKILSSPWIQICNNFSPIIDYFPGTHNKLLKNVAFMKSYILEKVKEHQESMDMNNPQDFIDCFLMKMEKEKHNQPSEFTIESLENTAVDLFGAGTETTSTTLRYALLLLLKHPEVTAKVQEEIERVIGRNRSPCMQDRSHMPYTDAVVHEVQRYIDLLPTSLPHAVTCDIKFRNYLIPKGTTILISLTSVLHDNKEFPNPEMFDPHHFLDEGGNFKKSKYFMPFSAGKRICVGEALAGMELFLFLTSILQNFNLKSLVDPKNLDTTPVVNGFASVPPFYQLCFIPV
Chain of Ubiquitin carboxyl-terminal hydrolase 1 (Homo sapiens) (O94782 whole entry, looked up): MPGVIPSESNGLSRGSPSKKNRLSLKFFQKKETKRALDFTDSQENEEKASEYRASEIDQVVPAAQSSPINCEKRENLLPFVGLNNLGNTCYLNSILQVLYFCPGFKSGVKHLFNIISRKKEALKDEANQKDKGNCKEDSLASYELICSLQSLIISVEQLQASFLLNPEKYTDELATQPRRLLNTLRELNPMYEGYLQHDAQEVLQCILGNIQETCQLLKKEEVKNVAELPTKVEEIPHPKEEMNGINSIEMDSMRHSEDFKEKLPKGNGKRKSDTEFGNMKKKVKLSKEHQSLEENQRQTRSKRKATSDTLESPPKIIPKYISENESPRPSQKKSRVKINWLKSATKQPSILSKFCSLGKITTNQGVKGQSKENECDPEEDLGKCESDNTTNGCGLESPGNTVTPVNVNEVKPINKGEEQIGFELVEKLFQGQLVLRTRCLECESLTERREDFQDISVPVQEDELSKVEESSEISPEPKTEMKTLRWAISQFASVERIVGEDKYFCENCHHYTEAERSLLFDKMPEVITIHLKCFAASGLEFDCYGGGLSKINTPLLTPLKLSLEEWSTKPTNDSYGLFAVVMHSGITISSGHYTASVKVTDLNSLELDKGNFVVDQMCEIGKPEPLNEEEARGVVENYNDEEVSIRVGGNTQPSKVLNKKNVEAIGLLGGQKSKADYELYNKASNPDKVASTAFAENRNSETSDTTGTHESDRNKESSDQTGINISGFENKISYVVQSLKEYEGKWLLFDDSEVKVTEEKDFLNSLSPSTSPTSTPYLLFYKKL

CC(=O)N1CCC2(CCN(Cc3ccccc3)CC2)CC1
inactive: Potency [1] > 11.4 µM | activity change, negative = inhibition [2] -7.18% | Potency [3] | activity, negative = inhibition [4] -5.27% | Potency [5] > 46 µM | Potency [6] | Potency [7] | activity change, negative = inhibition [8] -3.2% | outcome [9]
-4.28%: max response [8, 18]
-4.62%: max response [8, 19]

CN1CCCC2(CCN(C(=O)c3cccc(F)c3)CC2)C1
7.52%: max response [8, 18]
10.1%: max response [8, 19]
inactive: Potency [1] > 11.4 µM | activity change, negative = inhibition [2] -7.14% | activity, negative = inhibition [4] 6.64% | Potency [5] > 46 µM | Potency [6] | Potency [7] | Potency [11] | Potency [12] | activity change, negative = inhibition [8] 0.413% | outcome [9]
active: Potency [3] 31.6 µM | Potency [10] 20 µM

CN(C)Cc1ccccc1-c1cncnc1NCc1cccnc1
inactive: Potency [1] > 11.4 µM | activity change, negative = inhibition [2] -0.642% | activity, negative = inhibition [4] 9.42% | Potency [13] > 46 µM | Potency [5] > 46 µM | Potency [6] | Potency [7] | Potency [14] | Potency [15] | outcome [16] | activity change, negative = inhibition [8] 2.08% | Potency [17] | outcome [9]
3.75%: max response [8, 18]
active: Potency [3] 12.6 µM | Potency [11] 1.58 µM | Potency [12] 6.31 µM
4.73%: max response [8, 19]

CC(C)CN1CCC2(CC1)CCN(C(=O)c1cc(C(F)(F)F)cc(C(F)(F)F)c1)CC2
inactive: Potency [1] > 11.4 µM | activity change, negative = inhibition [2] 3.4% | Potency [3] | activity, negative = inhibition [4] 0.414% | Potency [5] > 46 µM | Potency [6] | Potency [7] | activity change, negative = inhibition [8] -2.84% | outcome [9]
-18.2%: max response [8, 18]
-17.3%: max response [8, 19]

CC(C)CN1CCC2(CC1)CCN(C(=O)c1cnccn1)CC2
inactive: Potency [1] > 11.4 µM | activity change, negative = inhibition [2] -3.54% | Potency [3] | activity, negative = inhibition [4] 3.68% | Potency [5] > 46 µM | Potency [6] | Potency [7] | activity change, negative = inhibition [8] -2.81% | outcome [9]
-8.33%: max response [8, 19]
-8.95%: max response [8, 18]

COCC(=O)N1CCC2(CCCN(Cc3ccccc3OC)C2)CC1
2.52%: max response [8, 18]
inactive: Potency [1] > 11.4 µM | activity change, negative = inhibition [2] -2.02% | Potency [3] | activity, negative = inhibition [4] 10.7% | Potency [5] > 46 µM | Potency [6] | Potency [7] | activity change, negative = inhibition [8] -6.35% | outcome [9]
0.269%: max response [8, 19]

O=C(c1ccncc1)N1CCC2(CCCN(C(c3ccccc3)c3ccccc3)C2)CC1
inactive: Potency [1] > 11.4 µM | activity change, negative = inhibition [2] 22.9% | activity, negative = inhibition [4] 11.1% | Potency [5] > 46 µM | Potency [6] | Potency [7] | Potency [14] | activity change, negative = inhibition [8] 2.92% | outcome [9]
12.6%: max response [8, 18]
17.9%: max response [8, 19]
active: Potency [3] 0.2 µM | Potency [10] 5.01 µM | Potency [12] 0.0398 µM
